Usually inhibition stands for the relative decrease from the control value, in per cent.

The structures appear in SMILES notation. “And” between values parts separate entries of the source, which are not always exact repeats. Equal entries are not always repeated. About 2,100 (0.62%) of roughly 340,000 compounds were called active. A selection follows. Entries with a potency or affinity are not part of this list. A number with no mark means an inactive call.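 Rule for the calls: active = first-screen hits whose inhibition reached a set limit at any dose in the follow-up dose series; inconclusive = inhibition above the set first-screen limit but never retested; inactive = the rest.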

Chain of Rac GTPase-activating protein 1 (Homo sapiens) (Q9H0H5 whole entry, looked up): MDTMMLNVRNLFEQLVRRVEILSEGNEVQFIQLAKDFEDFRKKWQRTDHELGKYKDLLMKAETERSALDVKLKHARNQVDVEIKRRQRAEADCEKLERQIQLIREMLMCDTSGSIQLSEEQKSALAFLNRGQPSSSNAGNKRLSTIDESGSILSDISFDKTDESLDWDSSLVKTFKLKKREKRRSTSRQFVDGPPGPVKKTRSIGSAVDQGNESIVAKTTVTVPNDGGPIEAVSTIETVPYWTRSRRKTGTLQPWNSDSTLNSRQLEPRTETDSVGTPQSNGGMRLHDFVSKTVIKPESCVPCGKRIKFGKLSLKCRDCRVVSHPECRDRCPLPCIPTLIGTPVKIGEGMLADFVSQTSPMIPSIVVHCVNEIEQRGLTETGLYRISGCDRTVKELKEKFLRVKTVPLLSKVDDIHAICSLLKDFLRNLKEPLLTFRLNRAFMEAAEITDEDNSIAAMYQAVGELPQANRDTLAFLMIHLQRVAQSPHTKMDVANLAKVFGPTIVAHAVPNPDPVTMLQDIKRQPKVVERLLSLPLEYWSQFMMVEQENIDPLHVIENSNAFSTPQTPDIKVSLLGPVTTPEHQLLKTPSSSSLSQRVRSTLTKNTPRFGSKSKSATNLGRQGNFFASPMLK

The test has as its target Rac GTPase-activating protein 1 (Homo sapiens) (UniProt Q9H0H5). Put plainly: MgcRacGAP GTPase-activating activity inhibitors, confirmation, biochemical, ADP Hunter fluorescence, primary and confirmatory (AID 624330).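 Note: fluorescence reports GDP produced by GAP-driven GTP hydrolysis.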 Conditions: MgcRacGAP-stimulated Rac1 GTP hydrolysis, at 30 µM, active compounds read high, GST-tagged Rac1 F28L mutant substrate.
As to `COc1ccc(-n2c(C)cc(/C=C3\C(=N)N4N=C(CC(=O)N5CCOCC5)SC4=NC3=O)c2C)c(OC)c1`, the inhibition was -2.43%.
Take `Cc1cc(-c2ccccc2)n2ncnc2n1`: the inhibition is 6.89%.
The value for `Cc1cc(-c2ccc3ccccc3c2)n2ncnc2n1` was -7.09%; that for `COc1ccc(NC(=O)CCCc2ccccc2)c(OC)c1` was 6.75%.
For the compound `CNC(=O)CC1C(=O)N(Cc2ccccc2)C(=S)N1NC(=O)c1cccc(F)c1` (configuration not stated), the inhibition was -0.78%.
Next, `COCCn1c(CN2CCc3ccccc3C2)nc2c1c(=O)n(C)c(=O)n2C`: 7.99%.
Next, `CCCc1nc2ccccc2n1CCOc1ccccc1`: 3.33%; `COc1ccc(/C=C(\C#N)C(=O)NCc2cccnc2)cc1OC`: 0.52%.
Regarding `COc1cc(/C=N/NC(=O)C(=O)NCc2cccnc2)ccc1O`, the inhibition is 25.4%.
Next, `CCOc1cc(/C=C(\C#N)C(=O)NCC2CCCO2)ccc1OCC(N)=O` (configuration not stated): 4.74%; `CCOc1ccc(/C=C(\C#N)C(=O)NCC2CCCO2)cc1OCC` (configuration not stated): -2.79%.
The value for `CCOc1cc(/C=C(\C#N)C(=O)Nc2ccccn2)ccc1O` was 12.8%; that for `N#C/C(=C/c1cccc(O)c1)C(=O)NCc1ccc(Cl)cc1` was 24.4%; that for `COc1ccc(/C=N/NC(=O)C(=O)NCc2cccnc2)cc1OC` was -5.14%.
The value for `N#C/C(=C/c1ccc(O)cc1)C(=O)NCc1ccc(Cl)cc1` was 3.42%; that for `O=C(NCc1ccco1)C1CC(c2cc(C(F)(F)F)cc(C(F)(F)F)c2)=NO1` (configuration not stated) was 6.53%; that for `COc1cc2c(cc1NC(=O)CN(C)Cc1nc3ccccc3c(=O)[nH]1)oc1ccccc12` was 5.31%.
For `O=C(Nc1ccc(Cl)cc1Cl)NC1CCN(S(=O)(=O)c2ccc(F)cc2)CC1`, the inhibition is 9.28%.
The value for `Cc1ccc(-c2ccc(/C=N/NC(=O)Cc3nnc(N)s3)o2)cc1Cl` was 7.23%.
Next, `COc1ccc(S(=O)(=O)N2CCOCC2)cc1NC(=O)c1cc(C)oc1C`: 6.98%; `O=C(Cn1nc(-c2ccccc2)c2ccccc2c1=O)Nc1ccc(F)cc1`: 5.93%; `CCn1c(=O)n(CC(=O)Nc2ccc(F)cc2)c(=O)c2ccccc21`: 12.4%.
The value for `O=C(Cn1sc2ccccc2c1=O)Nc1ccc(Cl)cc1` was 31.2%.
As for `O=C(Cn1sc2ccccc2c1=O)Nc1ccc(Br)cc1`, the inhibition is 31.7%.
As to `O=c1c(-c2ccc(Br)cc2)[n+]([O-])c2ccccc2n1OCc1ccccc1`, the inhibition was -0.43%.
The value for `CSc1ccc(Cn2nnc(C(=O)Nc3ccc(C)c(C)c3)c2N)cc1` was 8.18%; that for `Cn1c(SCC(=O)Nc2cccc(F)c2)nnc1-c1cc2ccccc2o1` was 7.89%; that for `Nc1ccc(NC(=O)c2cccs2)cc1` was 24%.
Next, `CC1=C(C(=O)NCCc2ccc(C)cc2)C2(CCC(C)CC2)OC1=O` (configuration not stated): 7.59%; `O=C(NC1=C(Nc2ccc(Cl)cc2)C(=O)c2ccccc2C1=O)c1ccccc1`: 6.16%.
Next, `O=C(Nc1ccccc1Cl)c1ccccc1`: 6.83%; `C/C(=N\NC(=O)C(O)c1ccccc1)c1cccnc1` (configuration not stated): 2.12%.
For the compound `Nc1ccc(C(=O)N/N=C/c2sc(N3CCOCC3)nc2-c2ccccc2)cc1`, the inhibition is 12%.
In the case of `COc1ccc(C(=O)N/N=C/c2ccc(N3CCOCC3)o2)cc1OC`, the inhibition is 14.2%.
As for `COc1ccc(C(=O)N/N=C/c2sc(N3CCOCC3)nc2-c2ccccc2)cc1OC`, the inhibition is 7.1%.
The value for `O=C(N/N=C/c1ccc(N2CCOCC2)s1)c1ccccc1Cl` was 25.1%; that for `O=C(N/N=C/c1ccc(N2CCOCC2)s1)c1ccc(NS(=O)(=O)c2cccs2)cc1` was 18.4%; that for `O=C(NN=Cc1ccc(N2CCOCC2)s1)c1ccc([N+](=O)[O-])cc1` was 9.59%.
As to `CCCNC(=O)CSC1=N/C(=C/c2ccc(F)cc2)C(=O)N1CC`, the inhibition was -5.26%.
The value for `CCC(=O)NC(=S)Nc1ccc(S(=O)(=O)NC(C)C)cc1` was -11.4%.
With `O=C(COC(=O)C1CCC1)Nc1cccc(Cl)c1`, the inhibition was 2.49%.
Next, `O=C(NC1CCCCC1)C(c1ccncc1)N(C(=O)c1csnn1)c1ccc(F)cc1` (configuration not stated): 0.4%; `CC1=CCC2C(=O)N(c3ccccc3OC(=O)c3ccccc3F)C(=O)C2C1` (configuration not stated): 2.92%; `C=CCC1CCC/C(=N\NS(=O)(=O)c2ccc(C)cc2)C1` (configuration not stated): -4.06%.
The value for `Nc1ccn(CCCN2CCN(C(=O)C3CC3)CC2)c(=O)n1` was 15.1%; that for `COc1cc(C2c3[nH]c4ccccc4c3C[C@H]3C(=O)N(CCO)CC(=O)N23)cc(OC)c1OC` (some centres not stated) was 8.37%.
Next, `Cc1c(C(=O)N2CCN(S(=O)(=O)c3ccccc3)CC2)oc2ccccc12`: 3.82%; `O=C(Nc1ccccc1)N1CCc2scc[n+]2-c2ccccc21`: 16.9%; `O=C(NCc1nnc(SCC(=O)N2CCOCC2)o1)c1c(F)cccc1F`: 7.33%.
For `O=C(NNc1c(Cl)cccc1Cl)c1sccc1Cl`, the inhibition is 6.69%.
The value for `COc1ccc(NC(C)=O)c(C)c1` was -3.51%; that for `COc1ccc(Nc2cccccc2=O)cc1` was 7.45%.
In the case of `COc1ccc(Nc2cccc3ccccc23)cc1`, the inhibition is 31.6%.
Next, `COc1ccc(C(=O)Nc2ccc3ccccc3c2)cc1`: 3.97%; `O=C(Nc1ccc(S(=O)(=O)Nc2ncccn2)cc1)c1ccccc1`: 2.75%; `CCc1cccc(CC)c1NC(=O)CN1CCN(c2ccccc2)CC1`: 20.5%.
Next, `COc1ccc(OC)c(CN2CCN(C(=O)c3cc(S(=O)(=O)Nc4ccccc4OC)ccc3C)CC2)c1`: -2.48%; `COc1ccccc1NS(=O)(=O)c1ccc(C)c(C(=O)N2CCCC2)c1`: -1.95%; `COc1cc(C(O)P(=O)(OCCC(C)C)c2ccc(N(C)C)cc2)cc(OC)c1OC` (configuration not stated): -1.91%.
As to `CN(C)/C=N/c1ncc(C(=O)c2ccc(Cl)cc2)s1`, the inhibition was 3.44%.
Next, `CN(C)/C=N/c1ncc(C(=O)c2ccccc2)s1`: 7.32%; `COc1ccc(CC(=O)NNC(=O)c2cc(Cl)ccc2OC)cc1`: -0.57%; `CC(Oc1ccccc1)C(=O)NC1C(=O)N2C1SC(C)(C)C2C(=O)O` (configuration not stated): 6.29%.
For the compound `Cc1nc(CSc2nnc(Nc3cccc(C)c3C)s2)cs1`, the inhibition is 4.77%.
Next, `Cc1cccc(Nc2nc3ccccc3s2)c1C`: 0.63%; `Cc1ccc(Nc2nc3ccccc3o2)cc1F`: 1.08%.
The value for `O=C1c2ccccc2C(=O)N1CSc1nnc(Nc2ccccc2F)s1` was 5.49%; that for `Cc1nnc(Nc2ccccc2F)s1` was 8%.
Next, `COc1ccccc1Nc1nc(C)cs1`: 0.84% and 0.19%.
Consider `COc1ccccc1Nc1ccc(Nc2ccccc2OC)nn1`, for which the inhibition is -7.41%.
The value for `Cc1nnc(Nc2ccc(Cl)cc2)s1` was -3.99%; that for `Cc1cc(C)n(C(=O)c2c([N+](=O)[O-])cnn2C)n1` was -7.87%; that for `O=C(Cc1ccc(F)cc1)Nc1cccc2cccnc12` was 5.65%.
Turning to `Cc1ccc(Sc2cnccc2C#N)cc1`, the inhibition is -14.2%.
Next, `COC(=O)c1cc(C(=O)OCC(=O)N(C)C2CCS(=O)(=O)C2)cc([N+](=O)[O-])c1` (configuration not stated): -3.52%; `CC1Sc2ccc(S(=O)(=O)N3CCC(C(=O)NCCc4ccccc4)CC3)cc2NC1=O` (configuration not stated): 6.85%; `COc1cc(C2NC(=O)NC(c3ccccc3)=C2C(C)=O)c(Br)c(Br)c1O` (configuration not stated): 25.1%.
Take `CCOC(=O)c1cc(NC(=O)C2C3C=CC(O3)C2C(=O)O)cc(C(=O)OCC)c1` (configuration not stated): the inhibition is 6.71%.
Next, `CN1CCN(S(=O)(=O)c2ccc(Oc3cccc(C(F)(F)F)c3)nc2)CC1`: 9.66%; `O=c1c(Br)c(N2CCCCC2)cnn1-c1ccccc1`: 3.03%; `CCc1cc(=O)oc2cc(OCC(=O)NCCN3CCOCC3)c(Cl)cc12`: 0.13%.
Next, `Clc1ccccc1Nc1nnc(-c2ccncc2)s1`: 12.4%.
The value for `Cc1cc(=O)[nH]c(Nc2cccc(Cl)c2C)n1` was 3.14%.
As for `O=C(c1ccccc1)c1cnc(Nc2ccccc2Cl)s1`, the inhibition was 8.39%.
In the case of `Cc1ccc(Nc2nc3c(s2)CCC3)c(C)c1`, the inhibition is 9.23%.
Next, `CCOc1ccc(Nc2nc3ccccc3c(=O)s2)cc1`: 4.2%; `Cc1c(Cl)cccc1Nc1ccccc1C(=O)O`: 3.44%.
The value for `Cc1ccc(Nc2nc3ccccc3s2)c(C)c1` was 7.17%; that for `CCOC(=O)c1sc(Nc2ccc(OCC)cc2)nc1C` was -3.93%; that for `N#CC1(Nc2ccc(S(N)(=O)=O)cc2)CCCC1` was 2.96%.
The value for `Cc1ccc2c(C(=O)CN3CCCCC3)c(C)[nH]c2c1` was 3.73%.
With `COC(=O)c1cc(C(=O)Nc2nnc(C3CC3)s2)cc([N+](=O)[O-])c1`, the inhibition was 11.3%.
Next, `O=C(CSc1ccc(Br)cc1)NCC1(N2CCCCC2)CCCCC1`: 5.48%.
Next, `CCC1(CC)NC(=O)N(CC(=O)OC(C)C(=O)Nc2ccccc2OC)C1=O` (configuration not stated): 1.87%; `COc1ccc(N2CCC(CNC(=O)Nc3ccc(C)c(C)c3)C2)cc1` (configuration not stated): 36.2%.
The value for `COc1ccc(N2CCC(CNC(=S)Nc3c(C)cc(C)cc3C)C2)cc1` (configuration not stated) was 23.7%; that for `CCc1ccc(NC(=O)NCC2CCN(c3ccc(OC)cc3)C2)cc1` (configuration not stated) was 10.4%.
Regarding `COc1ccc(C(=O)N2CCC(CCC(=O)Nc3cccc(C)c3)CC2)cc1`, the inhibition is 5.31%.
As to `COc1ccc(N2CCN(C(=S)Nc3cccc(C)c3)CC2)cc1`, the inhibition is 14.2%.
The value for `CCc1cccc(C)c1NC(=S)NCC1CCN(c2ccc(OC)cc2)C1` (configuration not stated) was 26.6%.
The value for `CCOc1ccc(NC(=O)NCC2CCN(c3ccc(OC)cc3)C2)cc1` (configuration not stated) was 5.23%; that for `COc1ccc(N2CCC(CNC(=O)Nc3ccc(Cl)cc3)C2)cc1` (configuration not stated) was 23.3%.

(Values after PubChem BioAssay AID624330 (Southern Research Specialized Biocontainment Screening …, 2012).)
